From PubChem BioAssay AID1159580 (chemical genetic matrix, 2015)
The campaign covered roughly 5,500 compounds. About 2,000 (36%) were called active. Not shown: some 18% with an inconclusive outcome. Rule as the data show it: active = normalized growth mostly below about 0.91 (no sharp cut-off); inconclusive = no clear call, values can overlap the other calls; inactive = mostly above about 0.92. Some of the results follow.

Test: chemical genetic growth profiling, strain panel (AID 1159580);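 also: tested at 20 µM; growth read once vehicle control cultures reached saturation at 30 °C; 1 = growth at the plate median or of vehicle wells; lower values mean less growth of the strain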
Conditions: S. cerevisiae deletion strains, growth OD

Measured: normalized growth

CN[C@@H]1[C@@H](O)C(OC2[C@@H](N)C[C@@H](N)[C@H](O[C@H]3O[C@H](C(C)O)[C@@H](O)[C@H](O)[C@H]3N)[C@H]2O)OC[C@]1(C)O (stereo not given in full)
inactive: locus YAL021C, strain ccr4, active compounds read low 0.963 | locus YAL026C, strain drs2, active compounds read low 0.984 | locus YAL030W, strain snc1, active compounds read low 0.986 | locus YBL061C, strain skt5, active compounds read low 0.978 | locus YBR009C, strain hhf1, active compounds read low 0.989 | locus YBR023C, strain chs3, active compounds read low 0.973 | locus YBR171W, strain sec66, active compounds read low 0.968 | locus YBR231C, strain swc5, active compounds read low 0.991 | locus YBR279W, strain paf1, active compounds read low 0.981 | locus YCL011C, strain gbp2, active compounds read low 0.969 | locus YCL016C, strain dcc1, active compounds read low 0.976 | locus YCL061C, strain MRC1, active compounds read low 0.985 | locus YCL069W, strain vba3, active compounds read low 0.966 | locus YCR088W, strain abp1, active compounds read low 0.978 | locus YDL005C, strain med2, active compounds read low 0.967 | locus YDL040C, strain nat1, active compounds read low 0.997 | locus YDR001C, strain nth1, active compounds read low 0.982 | locus YDR069C, strain doa4, active compounds read low 0.969 | locus YDR137W, strain rgp1, active compounds read low 1.02 | locus YDR159W, strain sac3, active compounds read low 0.969 | locus YDR195W, strain ref2 0.973 | locus YDR297W, strain sur2, active compounds read low 0.979 | locus YDR334W, strain swr1, active compounds read low 0.967 | locus YDR335W, strain msn5, active compounds read low 0.979 | locus YDR392W, strain spt3, active compounds read low 0.938 | locus YEL003W, strain gim4, active compounds read low 0.982 | locus YEL037C, strain rad23, active compounds read low 0.977 | locus YEL061C, strain CIN8 (second series), active compounds read low 0.985 | locus YER015W, strain faa2, active compounds read low 0.964 | locus YER016W, strain bim1, active compounds read low 0.981 | locus YER111C, strain swi4, active compounds read low 0.977 | locus YER155C, strain BEM2 (second series), active compounds read low 0.966 | locus YFR010W, strain ubp6, active compounds read low 0.971 | locus YGL167C, strain pmr1, active compounds read low 0.977 | locus YGL173C, strain kem1, active compounds read low 0.96 | locus YGL227W, strain vid30, active compounds read low 0.98 | locus YGL240W, strain doc1, active compounds read low 0.977 | locus YGL253W, strain hxk2, active compounds read low 0.963 | locus YHR013C, strain ard1, active compounds read low 0.976 | locus YHR027C, strain rpn1, active compounds read low 0.977 | locus YHR030C, strain SLT2, active compounds read low 1.05 | locus YHR079C, strain IRE1, active compounds read low 1.05 | locus YHR142W, strain chs7, active compounds read low 0.966 | locus YJL092W, strain hpr5, active compounds read low 0.96 | locus YJL095W, strain BCK1 (second series), active compounds read low 0.966 | locus YJL095W, strain BCK1, active compounds read low 0.989 | locus YJL115W, strain asf1, active compounds read low 0.984 | locus YJL129C, strain trk1, active compounds read low 0.97 | locus YJL154C, strain vps35, active compounds read low 0.976 | locus YJL164C, strain tpk1, active compounds read low 0.984 | locus YJL166W, strain qcr8, active compounds read low 0.982 | locus YJL187C, strain SWE1, active compounds read low 0.988 | locus YJR066W, strain TOR1, active compounds read low 0.995 | locus YKL160W, strain elf1, active compounds read low 0.988 | locus YKR026C, strain gcn3, active compounds read low 0.979 | locus YKR091W, strain srl3, active compounds read low 0.971 | locus YLL001W, strain dnm1, active compounds read low 0.988 | locus YLL026W, active compounds read low 0.971 | locus YLL041C, strain sdh2, active compounds read low 0.976 | locus YLR027C, strain aat2, active compounds read low 0.973 | locus YLR113W, strain HOG1, active compounds read low 0.995 | locus YLR221C, strain rsa3, active compounds read low 0.974 | locus YLR258W, strain gsy2, active compounds read low 0.969 | locus YLR262C, strain YPT6 (second series), active compounds read low 1.02 | locus YLR320W, strain mms22, active compounds read low 0.976 | locus YLR342W, strain FKS1, active compounds read low 0.972 | locus YLR357W, strain rsc2, active compounds read low 0.977 | locus YLR370C, strain arc18, active compounds read low 0.962 | locus YLR384C, strain iki3, active compounds read low 0.958 | locus YML120C, strain ndi1, active compounds read low 0.981 | locus YMR058W, strain fet3, active compounds read low 0.985 | locus YMR125W, strain sto1, active compounds read low 0.975 | locus YMR129W, active compounds read low 0.989 | locus YMR205C, strain PFK2, active compounds read low 1.01 | locus YMR231W, strain pep5, active compounds read low 0.965 | locus YNL071W, strain lat1, active compounds read low 0.975 | locus YNL183C, strain NPR1, active compounds read low 0.942 | locus YNL209W, strain ssb2, active compounds read low 0.994 | locus YNL248C, strain rpa49, active compounds read low 0.987 | locus YNL322C, strain KRE1 (second series), active compounds read low 0.967 | locus YNR049C, strain mso1, active compounds read low 0.979 | locus YOR001W, strain rrp6, active compounds read low 0.969 | locus YOR070C, strain gyp1, active compounds read low 0.974 | locus YOR080W, strain dia2, active compounds read low 0.975 | locus YOR083W, strain WHI5, active compounds read low 0.976 | locus YOR106W, strain vam3, active compounds read low 0.964 | locus YOR231W, strain MKK1, active compounds read low 1.04 | locus YOR265W, strain rbl2, active compounds read low 0.983 | locus YOR270C, strain vph1, active compounds read low 0.981 | locus YOR290C, strain snf2, active compounds read low 0.954 | locus YPL051W, strain arl3, active compounds read low 0.983 | locus YPL078C, strain atp4, active compounds read low 0.995 | locus YPL106C, strain sse1, active compounds read low 0.988 | locus YPL240C, strain hsp82, active compounds read low 0.977 | locus YPL256C, strain CLN2, active compounds read low 1.02
